Screens from PubChem BioAssay.
Only a selection was taken, and hits are over-represented in it overall.
Sa helicase inh: blocks Staphylococcus aureus DNA helicase. purified S. aureus helicase, fluorescence unwinding assay. inhibition, % (no concentration beside the values). 120,000 compounds, 0.05% hits; in the data active = inhibition above about 25%, passing the limit was not always enough;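 note: 0% = mean of negative control wells and 100% = mean of positive control wells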
Sa growth 42C: S. aureus growth inhibition | 170,000 compounds, 0.53% hits | S. aureus RN4220 growth, OD600, 20 h, 42 °C; stronger effect = lower value | relative growth, % (test concentration not listed);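 active = relative growth at most 50% at the other temperature and 20+ points below 30 °C, or under 10% at both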
Numbers without * were called inactive.

Results for Cc1nn2c(=O)cc(COC(=O)c3ccc(NC(=O)COc4ccccc4F)cc3)nc2s1 ?
Sa growth 42C: 94

How did NC(=O)c1ccc(S(N)(=O)=O)o1 do in these assays?
Sa helicase inh: 8; Sa growth 42C: 81

How did c1cncc(-c2nc(NCCSCc3ccco3)c3ccccc3n2)c1 do in these assays?
Sa helicase inh: -8; Sa growth 42C: 5.9*

Results for Clc1cccc(Cl)c1OCCCn1ccnc1 ?
Sa helicase inh: -19; Sa growth 42C: 103

What do the screens show for `COc1cccc(N2CCN(C(=O)C3CCN(S(=O)(=O)c4cn(C)cn4)CC3)CC2)c1`?
Sa growth 42C: 107

Results for Cc1cccc(Nc2ccccc2C(=O)O)c1C ?
Sa growth 42C: 95

Results for COC(=O)c1cnn2c1NCN(Cc1cccc(OC)c1)C2 ?
Sa helicase inh: 20; Sa growth 42C: 103

What do the screens show for `Cc1[nH]n2c(=O)cc(-c3ccccc3Cl)nc2c1-c1ccccc1`?
Sa growth 42C: 32

How did O=C1NCCN1C(=O)NC1CCCCC1 do in these assays?
Sa helicase inh: 4; Sa growth 42C: 85

Results for O=C(OCC(=O)c1cccs1)c1ccco1 ?
Sa helicase inh: -5; Sa growth 42C: 94

How did CO/N=C(\C(=O)NC1C(=O)N2C(C(=O)OCOC(=O)C(C)(C)C)=C(/C=C\c3scnc3C)CSC12)c1csc(N)n1 (stereo not given) do in these assays?
Sa growth 42C: 5.1*

Results for O=c1oc2ccc(Cl)cc2c(=O)n1-c1cccc(C(F)(F)F)c1 ?
Sa helicase inh: 7; Sa growth 42C: -0.7*

How did CCn1cc(C(=O)O)c(=O)c2cc(F)c(N3CCN(C(=S)Nc4ccc5c(c4)OCO5)CC3)cc21 do in these assays?
Sa helicase inh: 18; Sa growth 42C: 0.2*

What do the screens show for `COc1ccc(CCn2c3c(c(=O)[nH]c2=O)C(NC(=O)c2ccc(Cl)cc2)(C(F)(F)F)C(=O)N3)cc1OC` (stereo not given)?
Sa growth 42C: 105

Results for CCC1CN(C(=O)N2CCC(C(=O)NCc3cc(OC)ccc3OC)CC2)c2ccccc2O1 (stereo not given) ?
Sa growth 42C: 118

What do the screens show for `O=C(CSc1nc2ccccc2n1Cc1ccccc1Cl)NCc1ccccc1`?
Sa growth 42C: 88

What do the screens show for `COc1cccc(CSc2nnc(Cc3cccs3)n2C2CCCCC2)c1`?
Sa helicase inh: 0; Sa growth 42C: 5.8*

Results for Cc1ccc(NC(=O)c2cccc(S(C)(=O)=O)c2)cc1 ?
Sa helicase inh: -13; Sa growth 42C: 99

Results for CCOC(=O)c1cc2c(=O)n3ccccc3nc2n(CCOC)c1=NC(=O)c1cc2ccccc2o1 ?
Sa growth 42C: 94

Results for NNC(=O)c1cc2ncc(C(F)(F)F)cc2s1 ?
Sa helicase inh: 29; Sa growth 42C: 0.0*

How did CS(=O)(=O)c1ncc(Cl)c(C(=O)NCc2ccccc2)n1 do in these assays?
Sa helicase inh: -5; Sa growth 42C: 23

What do the screens show for `COc1cccc(OC)c1C(=O)N[C@@H]1C(=O)N2[C@@H]1SC(C)(C)[C@@H]2C(=O)O`?
Sa growth 42C: -0.7*

How did FC(F)(F)c1c[nH]c(=S)c(C(F)(F)F)c1 do in these assays?
Sa growth 42C: 7.9*

What do the screens show for `Cc1ccc2c(c1)C1CN(C)CCC1N2C(=O)COc1ccccc1` (stereo not given)?
Sa helicase inh: -40; Sa growth 42C: 100

Results for Oc1ccccc1/C=N/[n+]1ccccc1 ?
Sa helicase inh: -1; Sa growth 42C: 86

What do the screens show for `O=C(COC(=O)Cc1coc2ccc3ccccc3c12)Nc1nnc(-c2ccccc2)o1`?
Sa helicase inh: -9; Sa growth 42C: 0.1*

How did COc1ccccc1C(=O)Nc1sc2c(c1C(N)=O)CCC2 do in these assays?
Sa helicase inh: 6; Sa growth 42C: 111

Results for CCS(=O)(=O)c1ncc(Cl)c(C(=O)N2CCN(c3ccc(OC)cc3)CC2)n1 ?
Sa growth 42C: 67

What do the screens show for `N#Cc1nccnc1S(=O)(=O)c1cccs1`?
Sa growth 42C: -0.7*

How did O=C(Cc1coc2ccc3ccccc3c12)Oc1ccc(-c2nnco2)cc1 do in these assays?
Sa helicase inh: 15; Sa growth 42C: 96

What do the screens show for `S=C(NCCSc1ccc(Cl)cc1)Nc1cccc(Cl)c1`?
Sa helicase inh: 12; Sa growth 42C: 2

What do the screens show for `N#CC(C#N)=NNc1ccc2c(c1)OCO2`?
Sa helicase inh: 18; Sa growth 42C: 0.6*

How did CCOC(=O)CCC(=O)O[C@H]1[C@H](O[C@@H]2[C@@H](C)[C@H](O[C@H]3C[C@@](C)(OC)[C@@H](O)[C@H](C)O3)[C@@H](C)C(=O)O[C@H](CC)[C@@](C)(O)[C@H](O)[C@@H](C)C(=O)[C@H](C)C[C@@]2(C)O)O[C@H](C)C[C@@H]1N(C)C do in these assays?
Sa growth 42C: -0.8*

How did Cc1cccc(Cc2cnc(N3C(=N)SC(C)C3=O)s2)c1 (stereo not given) do in these assays?
Sa helicase inh: 0; Sa growth 42C: 2.8*

Results for N#CCSc1nc2ccccc2c(=O)n1Cc1ccccc1 ?
Sa growth 42C: 101

Results for O=C(CCc1ccccc1)NCc1ccco1 ?
Sa helicase inh: 4; Sa growth 42C: 110

Results for CC(C)c1ccccc1NC(=O)COc1ccc2ccc(=O)oc2c1 ?
Sa helicase inh: 14; Sa growth 42C: 107

How did O=C1CC(N2CCN(S(=O)(=O)c3ccc4c(c3)OCCO4)CC2)C(=O)N1c1cccc(C(F)(F)F)c1 (stereo not given) do in these assays?
Sa helicase inh: -10; Sa growth 42C: 99

Results for CCC(Sc1nncn2c1cc1sccc12)C(=O)Nc1cccc(OC)c1 (stereo not given) ?
Sa growth 42C: 110

How did CC1COc2c(N3CCN(C)CC3)c(F)cc3c(=O)c(C(=O)N4CCN(c5ncccn5)CC4)cn1c23 (stereo not given) do in these assays?
Sa helicase inh: -7; Sa growth 42C: 71

What do the screens show for `O=C(Nc1ccc(C(F)(F)F)cc1Cl)c1ccc(Cn2cc(Br)cn2)o1`?
Sa helicase inh: 8; Sa growth 42C: 88

What do the screens show for `O=S(=O)(Nc1ccccc1Cl)c1ccc2[nH]c(=S)oc2c1`?
Sa helicase inh: 16; Sa growth 42C: 83

How did Clc1ccc(CSc2nnc(Cc3cccs3)n2C2CC2)cc1Cl do in these assays?
Sa helicase inh: 2; Sa growth 42C: 63

What do the screens show for `C=CC1=C(C(=O)O)N2C(=O)[C@@H](NC(=O)C(=NOCC(=O)O)c3csc(N)n3)[C@H]2SC1`?
Sa growth 42C: -0.2*

How did COc1cc(C)c2c(=O)c(Oc3ccccc3)c(C)oc2c1 do in these assays?
Sa helicase inh: 13

What do the screens show for `Cc1nc(SCC(=O)N2CCSc3ccccc32)c(C#N)c(C)c1C`?
Sa helicase inh: -13; Sa growth 42C: 104

What do the screens show for `O=c1cc(-c2ccccc2)c2ccc(O)c(O)c2o1`?
Sa helicase inh: 58*

Results for COc1ccc(NC(=O)C2CC2)c2ccccc12 ?
Sa helicase inh: -6

What do the screens show for `CC(=O)Nc1ccccc1-c1nnc(-c2ccc(C(C)(C)C)cc2)o1`?
Sa growth 42C: 100

Results for COc1cc(C)nc(N(C)S(=O)(=O)c2ccccc2)n1 ?
Sa helicase inh: 2; Sa growth 42C: 113

How did COc1ccc(-c2nnc3c4ccccc4c(C)nn23)cc1S(=O)(=O)NCc1cccnc1 do in these assays?
Sa helicase inh: 11; Sa growth 42C: 97

How did O=C(NCC1CC1)c1ccccc1NC(=O)c1cc2ccccc2oc1=O do in these assays?
Sa growth 42C: 87

Results for O=C(/C=C\c1ccco1)Oc1cccc2cccnc12 ?
Sa helicase inh: 17; Sa growth 42C: 1.6*

Results for CC(C)CN(CC(C)C)S(=O)(=O)c1ccc(C(=O)Nc2nnc(-c3cccs3)o2)cc1 ?
Sa helicase inh: 6; Sa growth 42C: 28

How did Cc1[nH]n2c(=O)cc(-c3ccc(Cl)cc3)nc2c1-c1ccccc1 do in these assays?
Sa growth 42C: -0.5*

Results for C=CC1=C(C(=O)O)N2C(=O)[C@@H](NC(=O)/C(=N\O)c3csc(N)n3)[C@H]2SC1 (stereo in doubt) ?
Sa growth 42C: -0.4*
